Reference: PubChem BioAssay (EPA / NIEHS)
Activity calls are given as the source filed them. Rule for the calls: active = hit-call score of the fitted dose curve at least 0.9, where 1 is the maximum; inactive = score below 0.9.

Experiment: ATG_RORE_CIS: Attagene CIS-FACTORIAL HepG2 Assay for human RAR-related Orphan Receptor Element (RORE) (AID 2282959)
Conditions: HepG2 Attagene cis-factorial RORE reporter, mRNA; actives raise or lower the signal
Procedure: ATG_CIS is a cell-based, multiplexed-readout assay that uses HepG2, a human liver cell line, with measurements taken at 24 hours after chemical dosing in a 24-well plate.ATG_RORE_CIS is one of 52 assay component(s) measured or calculated from the ATG_CIS assay. It is designed to make measurements of mRNA induction, a form of inducible reporter, as detected with fluorescence intensity signals by Reverse transcription polymerase chain reaction (RT-PCR) and Capillary electrophoresis technology.Data from the assay component ATG_RORE_CIS was analyzed into 1 assay endpoint. This assay endpoint, ATG_RORE_CIS, was analyzed with bidirectional fitting relative to DMSO as the negative control and baseline of activity. Using a type of inducible reporter, measures of mRNA for gain or loss-of-signal activity can be used to understand the reporter gene at the transcription factor-level as they relate to the gene RORA and RORB and RORC. Furthermore, this assay endpoint can be referred to as a primary readout, because this assay has produced multiple assay endpoints where this one serves a reporter gene function. To generalize the intended target to other relatable targets, this assay endpoint is annotated to the nuclear receptor intended target family, where the subfamily is orphan.
Human liver HepG2 cells are transiently transfected with multiple reporter transcription units (MRTUs) in 6-well plates using FuGene 6 reagent (Roche; 3 ml FuGene/1 mg DNA). The MRTU constructs are regulated by a cis-regulating element (promoter). […] A major difference between the CIS and TRANS system is that in CIS activities of endogenous TFs are measured, whereas the TRANS assay evaluates changes in activities of exogenous, chimeric NR-Gal4 proteins. […] At the end of 24 hour incubation, total RNA was isolated using TriZol reagent (Invitrogen). The isolated RNA is then reverse-transcribed using oligo(dT) primer and Mo-MLV reverse transcriptase (Invitrogen) with DNAse I (Ambion) treatment for 30 min. The one-tenth of the produced cDNA was amplified by PCR using Taq DNA polymerase (Invitrogen) and two reporter sequence-specific primers. The PCR products were fluorescently labeled by primer extension with 6-arboxyfluorescein (6-FAM) 5'-labeled reporter sequence-specific primer (2 min at 95 C, 20 s at 68 C and 10 min at 72 C) and these products were digested with 5U of HpaI (New England Biolabs) for 2h at 37 C. The fragments were purified using Qiaquick PCR columns (Qiagen), analyzed on an ABI 3130xL genetic analyzer (Applied Biosystems) with peak positions identified by using a set of X-rhodamine (ROX)-labeled MapMarker1000 molecular weight standards (BioVentures). The raw capillary electrophoresis data was processed using Attagraph software (Attagene).

Row | Structure (SMILES) | outcome | AC50
1 | CCCc1ccccc1 | inactive | 
2 | Cc1nccn1-c1ccc(Sc2cccc(C3(C(N)=O)CCOCC3)c2)cc1 |  | 5.29 µM (active)
3 | CCCCCCCCCCCCCCCCOS(=O)(=O)O | inactive | 
4 | CCOc1ccc2[nH]cc(C(=O)NCc3ccccc3)c(=O)c2n1 | inactive | 
5 | FC(F)(F)COC(OCC(F)(F)F)OCC(F)(F)F | inactive | 
6 | C[Si](C)(C)C(F)(F)C(F)(F)C(F)(F)F | inactive | 
7 | OCC(CO)(CO)CO | inactive | 
8 | COc1cc2c(c(OC)c1OC)-c1ccc(OC)c(=O)cc1[C@@H](NC(C)=O)CC2 | inactive | 
9 | COc1cc(C(C)C)c2c(c1)S(=O)(=O)N(COc1cc(=O)n3cccc(OCCN4CCCCC4)c3n1)C2=O |  | 8.25 µM (active)
10 | Nc1ccn([C@@H]2O[C@H](CO)[C@@H](O)[C@@H]2O)c(=O)n1 | inactive | 
11 | CCc1ccc(O)c(C(C)(C)C)c1 | inactive | 
12 | CCCCCCCC1CCC(=O)O1 (stereo not given) | inactive | 
13 | OCc1c[nH]c2ccccc12 |  | 2.51 µM (active) [middle of 5 runs]
14 | CCCCN1C(=O)[C@@H]([C@H](O)C2CCCCC2)NC(=O)C12CCN(Cc1ccc(Oc3ccc(C(=O)O)cc3)cc1)CC2 | inactive | 
15 | O=S1(=O)CCCO1 | inactive | 
16 | NC(=O)NN=Cc1ccc([N+](=O)[O-])o1 | inactive | 
17 | O=C(NO)C1(NS(=O)(=O)c2ccc(Oc3ccc(F)cc3)cc2)CCOCC1 | inactive | 
18 | OC(CCl)CCl | inactive | 
19 | C=CCc1cc(S(=O)(=O)c2ccc(O)c(CC=C)c2)ccc1O |  | 17.4 µM (active)
20 | O=C(N[C@H](CO)[C@H](O)c1ccc([N+](=O)[O-])cc1)C(Cl)Cl | inactive | 

Row | Structure (SMILES) | outcome | AC50
21 | NC(=O)N1c2ccccc2C=Cc2ccccc21 | inactive | 
22 | O=c1[nH]cnc2c1ncn2[C@H]1CC[C@@H](CO)O1 | inactive | 
23 | OC[C@H]1O[C@@H]2O[C@H]3[C@H](O)[C@@H](O)[C@@H](O[C@H]4[C@H](O)[C@@H](O)[C@@H](O[C@H]5[C@H](O)[C@@H](O)[C@@H](O[C@H]6[C@H](O)[C@@H](O)[C@@H](O[C@H]7[C@H](O)[C@@H](O)[C@@H](O[C@H]1[C@H](O)[C@H]2O)O[C@@H]7CO)O[C@@H]6CO)O[C@@H]5CO)O[C@@H]4CO)O[C@@H]3CO | inactive | 
24 | OC[C@H]1O[C@@](CO)(O[C@H]2O[C@H](CO)[C@@H](O)[C@H](O)[C@H]2O)[C@@H](O)[C@@H]1O | inactive | 
25 | c1ccc2ncccc2c1 | inactive | 
26 | OCCC(F)(F)C(F)(F)C(F)(F)C(F)(F)F | inactive | 
27 | O=S(=O)(O)CCC(F)(F)C(F)(F)C(F)(F)C(F)(F)C(F)(F)C(F)(F)F | inactive | 
28 | CCOC(N)=O | inactive | 
29 | Cc1ncc([C@@H](CCCCCCc2ccc3c(n2)NCCC3)CC(=O)O)cn1 | inactive | 
30 | O=C(O)CO | inactive | 
31 | CCCCCOC(C)=O | inactive | 
32 | NNC(=O)c1ccncc1 | inactive | 
33 | Cc1ccc(S(=O)(=O)NC(=O)NN2CCCCCC2)cc1 | inactive | 
34 | O=S(=O)(O)c1ccc(N=Nc2c(O)ccc3cc(S(=O)(=O)O)ccc23)cc1 | inactive | 
35 | CC(C)CCCCCCOC(=O)C1CCCCC1C(=O)OCCCCCCC(C)C (stereo not given) | inactive | 
36 | CCCOc1ccc(S(=O)(=O)N2CCN(CC)CC2)cc1-c1nc2c(CC)n(Cc3ccccn3)nc2c(=O)[nH]1 |  | 2.63 µM (active)
37 | OC(Cn1cncn1)(Cn1cncn1)c1ccc(F)cc1F | inactive | 
38 | OCc1ccccc1 | inactive | 
39 | c1ccc(C(O[C@@H]2CCCN(CCc3ccc4c(c3)OCO4)C2)c2ccccc2)cc1 | inactive | 
40 | OC(O)(C(F)C(O)(O)C(F)(F)F)C(F)(F)F | inactive | 
